The values that follow come from PubChem BioAssay (EPA / NIEHS).

Test [1] can be described thus: ATG_XTT_Cytotoxicity: Cytotoxicity Assessment in the Attagene TRANS-FACTORIAL HepG2 Assay (AID 2283584). In outline: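 HepG2 human liver cells, transiently transfected with multiple GAL4-UAS reporter units, were dosed and read at 24 h by XTT as cell number. Loss of signal was fitted relative to DMSO negative control baseline.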
Test [2] is described as follows: TOX21_p53_BLA_p2_viability: Viability Assessment in the Tox21 HCT-116 p53 Agonism Beta-lactamase Assay, Phase 2 (AID 2283591).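 Also: compound exposure lasted 16 h at 37 °C; actives lower the ATP signal meaning cytotoxicity.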 In outline:
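HCT-116 p53-bla cells (4000/well) rested 5 h at 37C, then received compounds in DMSO (217-fold dilution) for 16 h at 37C, 5% CO2. After the CCF4 read, CellTiter-Glo was added; ATP luminescence was read after 30 min at room temperature.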

Test [3] addresses Cellular tumor antigen p53 (Homo sapiens) (UniProt P04637). Description: TOX21_p53_BLA_p2_ratio: Tox21 HCT-116 p53 Agonism Beta-lactamase Assay, Ratio, Phase 2 (AID 2283592). The procedure, abridged: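 Ratio endpoint: beta-lactamase cleavage of CCF4-AM, blue (460 nm) over green (530 nm). HCT116 reporter line; 16 h treatment, 37C; substrate 2 h RT.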
A short description of test [4]: TOX21_p53_BLA_p3_viability: Viability Assessment in the Tox21 HCT-116 p53 Agonism Beta-lactamase Assay, Phase 3 (AID 2283593).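 Also: cells exposed to compound for 16 h before reading.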 In outline:
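HCT-116 cells (4000/well) rested 5 h at 37C, then got DMSO compounds by pin tool (217-fold dilution) for 16 h at 37C, 5% CO2. After the bla read, CellTiter-Glo was added and luminescence read at 30 min, room temperature.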

The target of test [5] is Cellular tumor antigen p53 (Homo sapiens) (UniProt P04637). Description: TOX21_p53_BLA_p3_ratio: Tox21 HCT-116 p53 Agonism Beta-lactamase Assay, Ratio, Phase 3 (AID 2283596). The procedure, abridged: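 Cells were seeded at 4000/well, rested 5 h at 37C, then dosed with DMSO compound solutions (217-fold dilution) for 16 h. CCF4-AM substrate was loaded for 2 h at room temperature, and the 460/530 nm emission ratio was fitted for gain of signal versus DMSO.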

Inconclusive results are not listed. More than one record can exist for a structure, and the calls need not agree. Active and inactive are the calls of the source. The calls were made as follows: active = hit-call score of the fitted dose curve at least 0.9, where 1 is the maximum; inconclusive = response in the unintended direction; inactive = score below 0.9.

Cellular tumor antigen p53 (Homo sapiens), sequence (P04637 whole entry, looked up): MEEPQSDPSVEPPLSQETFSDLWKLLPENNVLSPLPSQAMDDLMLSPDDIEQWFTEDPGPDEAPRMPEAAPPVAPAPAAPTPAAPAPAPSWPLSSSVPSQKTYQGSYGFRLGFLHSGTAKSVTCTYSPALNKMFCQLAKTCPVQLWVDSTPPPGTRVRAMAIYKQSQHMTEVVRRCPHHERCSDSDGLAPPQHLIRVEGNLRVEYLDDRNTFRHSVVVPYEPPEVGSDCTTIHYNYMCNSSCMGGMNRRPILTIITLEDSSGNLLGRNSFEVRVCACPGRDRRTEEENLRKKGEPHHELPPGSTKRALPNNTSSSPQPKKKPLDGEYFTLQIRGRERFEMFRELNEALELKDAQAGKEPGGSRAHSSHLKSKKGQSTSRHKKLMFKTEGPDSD

In the case of `C=CCOC(=O)c1ccc(C(=O)OCC=C)c(C(=O)OCC=C)c1`, in test [1], the result was inactive.

Consider `N#Cc1ccc(C(c2ccc(C#N)cc2)n2cncn2)cc1`, for which the compound was called inactive in test [1].

Regarding `CC=CC(=O)OCC(C)C`, the result in test [1] was inactive.

Take `Cn1cccc1`: the outcome in test [1] was inactive.

As for `C1CCSC1`, the compound was classed as inactive in test [1].

With `O=C1CCCCC1C1CCCCC1` (configuration not stated), the outcome in test [1] was inactive.

As to `COC(=O)C=Cc1ccccc1`, the compound was called inactive in test [1].

Take `CC/C=C\C/C=C\C/C=C\CCCCCCCC(=O)OC`: the outcome in test [1] was inactive.

`Cc1ccc(C)c(OCCCC(C)(C)C(=O)O)c1`: in test [1], the outcome was inactive.

Turning to `CCC(C)c1ccccc1` (configuration not stated), in test [1], the result was inactive.

With `C=CCCCCCCCCC=O`, the compound was classed as inactive in test [1].

Regarding `Cc1c(Cl)cccc1Cl`, the outcome in test [1] was inactive.

`CCC1(C)C(=O)N(Cl)C(=O)N1Cl` (configuration not stated): the compound was called inactive in test [1].

In the case of `CC(c1cc(C(C)(C)C)cc(C(C)(C)C)c1O)c1cc(C(C)(C)C)cc(C(C)(C)C)c1O`, the compound was classed as inactive in test [1].

With `CCCCCCCC(=O)OCC`, the compound was called inactive in test [1].

On to `CC=C(C)C(C)=O`, for which the compound was called inactive in test [1].

Consider `Cc1c[nH]c(=O)[nH]c1=O`, for which the compound was classed as inactive in test [1].

`CO[Si](C)(C)OC`: the outcome in test [1] was inactive.

Regarding `Nc1cccc(N)n1`, the compound was classed as inactive in test [1].

As for `CCOC(=O)C1=NN(c2ccc(Cl)cc2Cl)C(C)(C(=O)OCC)C1` (configuration not stated), the outcome in test [1] was inactive.

In the case of `CCN(CC)c1cccc(C)c1`, the call in test [1] was inactive.

Take `COc1nccnc1CC(C)C`: the call in test [1] was inactive.

As for `CCCCCC1=CCCC1=O`, the outcome in test [1] was inactive.

Turning to `CCc1cccc(C)c1N(C(=O)CS(=O)(=O)O)C(C)COC` (configuration not stated), in test [1], the compound was classed as inactive.

For `CC(=O)CCC1=C(C)CCCC1(C)C`, the outcome in test [1] was inactive.

As for `CCCC=C(C=O)CC`, in test [1], the compound was classed as inactive.

Turning to `CCCCC(C=O)CC` (configuration not stated), the call in test [1] was inactive.

For `CC1=CC=C(C(C)C)CC1`, the call in test [1] was inactive.

As for `CC1CCC(=O)C1=O` (configuration not stated), the compound was called inactive in test [1].

As to `[Cl][Eu]([Cl])[Cl]`, in test [1], the outcome was inactive.

A word on the AC50: it is the midpoint of the concentration-response curve, whichever way the signal moves. Regarding `CCCCC/C=C\C/C=C\CCCCCCCC(=O)O`, the call in test [1], in test [2], in test [3], in test [4] and in test [5] was inactive. Besides, the AC50 in test [2] is 41.5 µM (active); in test [3], 72.9 µM (active); in test [4], 47.2 µM (active); in test [5], 72 µM (active).

On to `CC1(C)CC(O)CC(C)(C)N1[O]`, for which the call in test [1] was inactive.

On to `CCCCCCCCC(CO)CCCCCC` (configuration not stated), for which the compound was classed as inactive in test [1].

Regarding `CC(C)CO`, in test [1], the outcome was inactive.

Turning to `[Cl][Sc]([Cl])[Cl]`, the outcome in test [1] was inactive.

In the case of `COC(=O)c1ccc(C(=O)OC)c(C(=O)OC)c1`, in test [1], the compound was called inactive.

For `Nc1ccnc(=O)[nH]1`, the compound was called inactive in test [1] and in test [2].

Turning to `CC(C)C(=O)OCCc1ccccc1`, in test [1], the compound was classed as inactive.

Regarding `CC1=CP(=O)(c2ccccc2)CC1` (configuration not stated), the compound was classed as inactive in test [1].

For `CCCCCCCCCCCC(=O)N(C)CC(=O)O`, the compound was called inactive in test [1].

Consider `CC1=NN(c2ccc(S(=O)(=O)O)cc2)C(=O)C1N=Nc1ccccc1` (configuration not stated), for which the outcome in test [1] was inactive.

Turning to `c1ccc(-c2nc3ccccc3[nH]2)cc1`, the compound was called inactive in test [1].

Turning to `COc1cc(O)c(C(=O)c2ccccc2)cc1S(=O)(=O)O`, the compound was called inactive in test [1].

`C=CC(=O)NC(C)(C)C`: the call in test [1] was inactive.

In the case of `C=CC(=O)NCOCCCC`, the call in test [1] was inactive.

As to `O=C(Oc1ccccc1)c1ccccc1O`, the outcome in test [1] was inactive.

As for `CCNc1nc(NC(C)(C)C)nc(OC)n1`, the compound was classed as inactive in test [1].

As to `CC1(C)C(=O)N(CO)C(=O)N1CO`, the result in test [1] was inactive.

`CCOC(=O)OC(=O)OCC`: in test [1], the result was inactive.

On to `CCc1cccc(CC)c1`, for which the result in test [1] was inactive.

As to `CCCCC(CC)COS(=O)(=O)O` (configuration not stated), the compound was classed as inactive in test [1].

With `CC(C)(CO)C(O)C(=O)NCCCO` (configuration not stated), in test [1], the result was inactive.

In the case of `CCOC(=O)[C@H](O)[C@@H](O)C(=O)OCC`, the compound was called inactive in test [1].
